According to PubChem BioAssay AID1159580 (chemical genetic matrix, 2015):
The campaign covered roughly 5,500 compounds. About 2,000 (36%) were called active. Not shown: some 18% with an inconclusive outcome. Cut-off read from the data, not from the text of the source: active = normalized growth mostly below about 0.91 (no sharp cut-off); inconclusive = no clear call, values can overlap the other calls; inactive = mostly above about 0.92. Some of the results follow.

Experiment: chemical genetic growth profiling, strain panel (AID 1159580);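 note: tested at 20 µM; growth read once vehicle control cultures reached saturation at 30 °C; 1 = growth at the plate median or of vehicle wells; lower values mean less growth of the strain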
Conditions: S. cerevisiae deletion strains, growth OD

Measured: normalized growth

CN[C@H]1C[C@@H](N)[C@H](O)[C@@H](O[C@@H]2O[C@H](CO)[C@@H]3OC4(O[C@@H]3[C@@H]2O)O[C@H](C(N)CO)[C@H](O)[C@H](O)[C@H]4O)[C@@H]1O (stereo partly drawn)
inactive: locus YHR030C, strain SLT2, active compounds read low 1.05 | locus YHR079C, strain IRE1, active compounds read low 1.05 | locus YJL095W, strain BCK1, active compounds read low 1.05 | locus YJR066W, strain TOR1, active compounds read low 0.982 | locus YLR113W, strain HOG1, active compounds read low 1.02 | locus YNL183C, strain NPR1, active compounds read low 0.969 | locus YOR231W, strain MKK1, active compounds read low 1.03 | locus YPL256C, strain CLN2, active compounds read low 1.03
